# Assay outcomes deposited in PubChem by National Center for Advancing Translational Sciences (NCATS).
# Shown are actives, neighbours in structure and some others; about 2.8% of the full set was active somewhere.
# POLK inh: inhibitors of human DNA polymerase kappa | Q9UBT6 | purified Pol kappa, fluorescent DNA synthesis assay, 10 min | Potency, µM (series often up to 107 µM), most hits filed as inhibitors | hit rate 0.53% among 400,000
#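 10 nM Pol kappa was preincubated with compounds for 15 min at room temperature. Reaction started with 50 nM (final) substrate. Fluorescence read kinetically at 0 and 10 min.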
# Pol iota inh: blocks human DNA polymerase iota activity. Q9UNA4. Pol iota fluorescent replication assay, 10 min. Potency, µM (highest dose often 115 µM), hits mostly inhibitors. hit rate 1% among 390,000
#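 Fluorescent replication assay read twice, at 0 min and 10 min after adding 50 nM (final) substrate. Enzyme (10 nM) and compounds were first incubated 15 min at room temperature; enzyme-free buffer wells were negative controls.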
# Pol eta inh: blocks human DNA polymerase eta activity. hit rate 1.2% among 390,000. recombinant Pol eta, fluorescent DNA replication assay. AID 588591. Potency, µM (doses to about 114 µM), usual class: inhibitors
#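 Fluorescent replication assay: 50 nM final substrate added after a 15 min room-temperature compound preincubation with 10 nM enzyme. Signal taken at 0 min and again at 10 min.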
# PI5P4Ka inh: inhibitors of human PI5P4K alpha. P48426. PI5P4Kalpha enzyme, ADP-Glo luminescence, 60 min; active compounds read low. max response, %. hit rate 1.2% among 330,000; active = max response of -50% or lower; inconclusive = between -30% and -50%; inactive = -30% or higher; note: value at the top dose of about 77 µM
#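 ADP-Glo luminescence end-point read after a 60 min room-temperature kinase reaction of PI5P4Kalpha plus substrate, initiated with ATP at 5 microM final. Buffer: 0.038 M HEPES pH 7.4, EGTA, 0.1% CHAPS, 5% DMSO.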
# POLB inh: DNA polymerase beta (human) inhibition | Pol beta primer extension/strand displacement, fluorescence kinetic | P06746 | Potency, µM (highest dose often 114 µM), usual class: inhibitors | AID 485314 | hit rate 1.3% among 340,000
#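 Reaction started by 50 nM substrate onto compound-treated Pol beta (10 nM, 15 min preincubation, room temperature); plates read at 0 min and 10 min. Normalized concentration-effect data fitted by four-parameter Hill equation.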
# WRN helicase inh: blocks human WRN helicase; Q14191; WRN helicase unwinding, fluorescent forked duplex, kinetic; Potency, µM (top dose mostly 114 µM), actives largely listed as inhibitors; hit rate 0.46% among 360,000; AID 651768; note: nearly all actives have a fitted effect of over 55% in size
# Target sequence (Q14191 whole entry, looked up): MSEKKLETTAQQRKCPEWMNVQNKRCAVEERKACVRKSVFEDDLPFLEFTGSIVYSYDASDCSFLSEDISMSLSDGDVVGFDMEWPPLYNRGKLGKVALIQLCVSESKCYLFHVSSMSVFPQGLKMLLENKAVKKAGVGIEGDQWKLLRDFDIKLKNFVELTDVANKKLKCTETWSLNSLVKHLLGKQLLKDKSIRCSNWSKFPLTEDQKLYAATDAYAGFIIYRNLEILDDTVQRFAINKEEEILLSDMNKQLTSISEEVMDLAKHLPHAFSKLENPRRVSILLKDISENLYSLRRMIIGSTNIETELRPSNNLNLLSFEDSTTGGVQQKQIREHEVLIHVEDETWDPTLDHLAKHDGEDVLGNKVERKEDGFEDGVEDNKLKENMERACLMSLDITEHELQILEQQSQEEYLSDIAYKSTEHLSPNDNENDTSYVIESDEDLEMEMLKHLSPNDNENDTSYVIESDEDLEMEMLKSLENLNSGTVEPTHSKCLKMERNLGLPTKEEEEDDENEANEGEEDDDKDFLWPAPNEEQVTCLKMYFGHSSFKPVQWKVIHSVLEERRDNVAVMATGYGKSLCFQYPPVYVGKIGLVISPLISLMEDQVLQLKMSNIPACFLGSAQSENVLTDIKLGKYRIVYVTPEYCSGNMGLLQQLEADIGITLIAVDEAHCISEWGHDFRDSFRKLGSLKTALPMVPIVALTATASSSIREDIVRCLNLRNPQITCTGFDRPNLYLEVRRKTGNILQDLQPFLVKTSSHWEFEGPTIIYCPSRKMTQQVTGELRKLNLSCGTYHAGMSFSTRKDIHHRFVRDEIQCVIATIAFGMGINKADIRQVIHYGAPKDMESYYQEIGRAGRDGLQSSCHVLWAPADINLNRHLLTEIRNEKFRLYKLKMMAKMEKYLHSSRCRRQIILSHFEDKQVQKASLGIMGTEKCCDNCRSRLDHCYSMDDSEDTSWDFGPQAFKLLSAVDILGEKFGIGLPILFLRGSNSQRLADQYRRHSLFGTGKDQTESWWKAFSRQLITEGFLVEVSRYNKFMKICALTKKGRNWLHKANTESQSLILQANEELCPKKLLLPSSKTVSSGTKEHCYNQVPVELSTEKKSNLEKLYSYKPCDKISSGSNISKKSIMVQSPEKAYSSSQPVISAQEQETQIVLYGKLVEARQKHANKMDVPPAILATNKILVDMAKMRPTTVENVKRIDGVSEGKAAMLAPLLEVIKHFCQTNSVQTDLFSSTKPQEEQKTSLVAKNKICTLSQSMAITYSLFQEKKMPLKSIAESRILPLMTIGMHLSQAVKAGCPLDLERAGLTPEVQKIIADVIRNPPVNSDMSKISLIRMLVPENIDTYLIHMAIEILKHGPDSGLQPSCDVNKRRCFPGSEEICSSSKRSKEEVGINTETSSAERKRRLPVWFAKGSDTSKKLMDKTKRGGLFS
#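 Enzyme (20 nM final) and test compound sit together 15 min at room temperature before substrate addition. Substrate is a single-forked duplex oligonucleotide (100 nM) labelled with fluorophore and quencher, with 2 mM ATP; helicase unwinding raises red fluorescence, read kinetically.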
# A number is an active result; . = inactive; ? = inconclusive; / = not tested or not shown; [ ] = another dose, or the depositor's remark. Unless noted, calls come from the whole dose curve; as a rule, active = well fitted curve in the direction sought with a large enough effect; inconclusive = small, poorly fitted or top-dose-only effect, or another doubt; inactive = no such curve, though single readings can be large; an effect the other way counts as inactive or inconclusive.
SMILES,POLK inh,Pol iota inh,Pol eta inh,PI5P4Ka inh,POLB inh,WRN helicase inh
Oc1c(CN2CCOCC2)cc(CN2CCOCC2)c(O)c1O,?,?,?,.,/,22.4µM
O=[N+]([O-])c1ccc(/C=C/C2=NN(c3ccccc3)C(c3ccco3)C2)o1 (stereo unspecified),?,?,?,-62,?,?
CCOC(=O)CSc1nnc(-c2cc(OC)c(OC)c(OC)c2)o1,.,.,.,.,.,.
COC(=O)C1=C(C)N(CCCC(=O)O)C(=O)NC1c1cc2c(cc1[N+](=O)[O-])OCO2 (stereo unspecified),45µM,13µM,50µM,-62,10µM,.
COc1ccc(CCNC(=O)CN2c3cccc4cccc(c34)S2(=O)=O)cc1OC,.,.,.,.,.,.
Cc1ccc2c(c1)NC(=O)c1cccnc1O2,.,.,/,/,.,/
CC1=C(C)CC(C(=O)NC2CCCC2)C(C(=O)O)C1 (stereo unspecified),.,.,.,.,.,.
O=C(Cc1cccs1)N(c1ccccc1)C1C=CS(=O)(=O)C1 (stereo unspecified),.,56µM,.,/,?,.[11.6 µM]
COc1ccccc1CNC(=O)c1ccc(CS(=O)(=O)c2ccc(C)cc2)o1,?,70.8µM,44.7µM,.,89.1µM,.
CCN(CC)c1ccc(/C=C/c2ccc3ccccc3n2)cc1,40µM,?,/,/,/,/
CC(=O)c1ccc(NC(=O)Cn2c(=O)nc(-c3ccccc3)c3ccccc32)cc1,.,70.8µM,.,/,.,/
CCCCn1c(SCC(=O)NC(=O)NCc2ccco2)nc2cc(S(N)(=O)=O)ccc21,?,?,79.4µM,/,28.2µM,.[11.6 µM]
O=C(C[n+]1cccc2ccccc21)c1ccc([N+](=O)[O-])cc1,.,.,.,-65.5,.,.
O=C(O)CCN1C(=O)/C(=C\c2ccncc2)SC1=S,.,.,.,.,.,.
CC1CCC(C(C)C)C(OC(=O)C[n+]2cccc(C(N)=O)c2)C1 (stereo unspecified),.,.,.,-75.3,.,?
[C-]#[N+][C@H](O[C@@H]1O[C@H](CO)[C@@H](O)[C@H](O)[C@H]1O)c1ccccc1,.,.,.,.,/,.
COc1ccc2cc(CCNC(=O)c3ccc(S(=O)(=O)N4CCCC4)cc3)c(=O)[nH]c2c1,.,.,.,.,.,.
NC(Cc1ccccc1)c1csc(NC(=O)Nc2ccccc2Oc2ccccc2)n1 (stereo unspecified),/,/,/,.,/,.
O=C(O)CCN1C(=O)/C(=C\c2ccc(-c3nc4ccccc4s3)o2)SC1=S,.,.,2.51µM,.,?,?
CCn1c(C)nc2cc(C(=O)N/N=C/c3ccc(O)c(O)c3O)ccc21,10µM,?,5.01µM,-73.8,1.58µM,17.8µM
O=C(CSc1nc(-c2ccccc2)nc2c1CCCC2)c1ccc(F)cc1,.,.,.,/,.,/
COC(=O)C1CCN(C(=O)COC(=O)c2cc(-c3ccccc3)nc3ccc(OC)cc23)CC1,.,20µM,40µM,.,/,.[11.6 µM]
COc1ccc(/C=N/NC(=O)c2ccc(Br)o2)cc1Cn1cc([N+](=O)[O-])cn1,.,.,.,.,.,.
COC(=O)c1ccc(NCc2cc(O)ccc2O)cc1O,.,.,.,.,/,.
Cc1cccc(/C=C/C(=O)c2ccc([N+](=O)[O-])o2)c1,.,11µM,?,.,/,.
SMILES,POLK inh,Pol iota inh,Pol eta inh,PI5P4Ka inh,POLB inh,WRN helicase inh
COc1ccccc1C(=O)NC(=O)COC(=O)c1cnccn1,/,/,.,.,/,.
COc1ccc(NS(=O)(=O)c2cc([N+](=O)[O-])ccc2NN=Cc2ccccc2OCC(=O)O)cc1,.,?,?,.,/,.
COc1cc(Cl)c(C)cc1NC(=O)c1ccccc1NC(=O)CN1CCOCC1,?,?,79µM,.,?,.
COC(=O)c1c(C)cc(OC)cc1O,.,/,/,/,/,/
CN(C)c1ccc(/C=C2\CCc3cc(N)ccc32)cc1,.,.,/,/,/,/
CCOC(=O)C1=C(C)N=c2s/c(=C/c3ccco3)c(=O)n2C1c1cccc(OC)c1 (stereo unspecified),.,?,?,.,32µM,.
CCOC1CCCC(n2cnc3c(=S)nc[nH]c32)O1 (stereo unspecified),.,?,18µM,.,/,.[11.6 µM]
CCOC(=O)C1CCCN(C2=NC(=O)/C(=C/c3ccc(OC)cc3OC)S2)C1 (stereo unspecified),.,.,.,-79,.,.
Cc1cc(NCCCCCCCNc2cc(C)nc3cc([N+](=O)[O-])ccc23)c2ccc([N+](=O)[O-])cc2n1,.,.,?,-61,/,?
CC(C(=O)Nc1ccc(C#N)cc1)N1CCN(C(=O)C2CC2)CC1 (stereo unspecified),.,.,.,.,/,.
O=c1ccc2cc(S(=O)(=O)NCc3ccc(Cl)cc3)ccc2[nH]1,?,?,.,/,11µM,/
CN=c1sc2c(n1C)C(=O)c1ccccc1C2=O,.,?,79µM,.,/,.
CC(=O)Nc1nc(C)c(C(C)(C)C)s1,.,.,.,.,.,.
CCCCOc1ccc(/C=C/C(=O)N(CC)CC(=O)Nc2ccc3c(c2)OCCO3)cc1OC,.,.,.,.,/,.
Cc1c(CCNC(=O)c2c(F)cccc2F)sc2nc(-c3ccc(F)cc3)nn12,.,.,/,/,.,/
Cc1nc2scc(-c3ccccc3)c2c(=O)n1N=C1C=CC(=O)C=C1,.,?,.,-101,.,?
COc1cccc(=O)c2c(C)n(CC(=O)c3ccccc3)c(C)c12,.,?,?,?,22µM,.
CCN(CC)S(=O)(=O)c1ccc(C(=O)NNC(=O)c2csc(N3CCOCC3)n2)cc1,.,.,.,.,/,.
NS(=O)(=O)c1ccc(N=Nc2ccc(O)c3ncccc23)cc1,.,.,?,-79.4,.,.
COCCCNC(=O)c1ccc2c3c(onc13)-c1ccccc1C2=O,.,?,44.7µM,.,.,22.4µM
Cc1cc(C)c(OCC(=O)Nc2nnc(-c3ccco3)o2)c(C)c1,.,.,.,.,.,.
O=C1N/C(=C/c2cccn2-c2ccccc2)C(=O)N1Cc1ccccc1F,.,.,.,.,.,?
COc1ccc(Nc2ncnc3c2cnn3C)c(OC)c1,.,.,.,/,.,/
N#Cc1sc2nc(-c3ccccc3)cc(-c3ccco3)c2c1N,50µM,0.79µM,8.9µM,-100,40µM,35µM
Cc1nn(Cc2ccc(C(=O)Nc3ccc(C(=O)OC(C)C)cc3)o2)c(C)c1Cl,.,?,.,/,44.7µM,.
Cc1cccc(C)c1NC(=O)C(c1ccccc1F)n1c(=O)c(-c2ccco2)nc2ccccc21 (stereo unspecified),/,/,/,-67,/,.
CCCc1ccc(S(=O)(=O)N2CCN(C(C)C(=O)NCc3ccccc3)CC2)cc1 (stereo unspecified),.,.,.,.,/,.
CC1(C)C=Cc2c(c3c(c4c(=O)c(-c5ccc(O)cc5)coc24)OC(C)(C)CC3)O1,.,.,.,.,11.2µM,.
O=C(CN1C(=O)CCC1=O)Nc1nc2c(F)cc(F)cc2s1,.,.,.,.,/,.
CCOC(=O)Cc1cc(=O)c2c(=O)n(-c3ccccc3)[nH]c2[nH]1,22.4µM,22.4µM,.,.,.,.
